Experimental data from PubChem BioAssay (NCI).
Where “and” joins values, the source holds several entries; their conditions need not be identical. Equal values may be shown once. The panel holds about 83,000 compounds, 20% with a hit somewhere; the sample as a whole holds those more often.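 Activity criterion: percent growth below 10, measured after cells in 96-well plates were exposed to a single compound concentration for 48 hours.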 Calls of active or inactive are those of the source.

system: MOLT-4 leukemia; experiment: NCI-60 one-dose screen, 48 h (100 = growth as untreated, 0 = no growth, -100 = all killed); settings: 10 µM
Experimental: Growth inhibition of the MOLT-4 human tumor cell line is measured as a screen for anti-cancer activity. Cells are grown in 96 well plates and exposed to the test compound for 48 hours. Compounds are tested at a single concentration, which is 10^-5 M for most compounds. The reported endpoint is percent growth (GI% or GIPRCNT), where numbers from 0 - 100% represent growth inhibition, and numbers from -100% - 0 represent cell death. For example, a value of 40 represents 60% growth inhibition. A value of 0 means no net growth occurred over the course of the experiment. A value of -40 indicates 40% of cells at the beginning of the experiment died by the end of the experiment. A value of -100 means all cells are dead at the end of the experiment.
NCI-60 Human Tumor Cell Lines Screen was performed using the standard one-dose NCI protocol, which is described in more detail at https://dtp.cancer.gov/discovery_development/nci-60/default.htm.
Compounds with GIPRCNT values below 10 were considered active. Activity score was based on GIPRCNT using the following formula: […]
Score is 0 for GIPRCNT values of 100 or above, 50 for GIPRCNT values of 0, and 100 for GIPRCNT values of -100.

Compound | growth
Cc1cc(N(CCOS(C)(=O)=O)CCOS(C)(=O)=O)ccc1C=Nc1ccc(-c2nc(Cc3ccccc3)sc2C)cc1 | 14.2% (inactive)
O=[N+]([O-])c1cc[n+]([O-])cc1 | 69.3% (inactive)
C#CCN(Cc1ccc2nc(N)[nH]c(=O)c2c1)c1ccc(C(=O)NC(CCC(=O)O)C(=O)O)cc1 (stereo not drawn) | 39.1% (inactive)
CN(C)CCOC1(Cc2ccc(Cl)cc2Cl)CCC(C(C)(C)C)CC1 (stereo not drawn) | -14.2% (active) and -16.7% (active)
COc1ccc(C(=O)C(CN(C)C)CN(C)C)cc1 | -32% (active)
CC1=CC(=C(c2ccc(N)cc2)c2ccc(N)cc2)C=CC1=N | 10.4% (inactive) and 51.9% (inactive)
Cc1ccc(Sc2ccccc2N)cc1 | 81.2% (inactive)
C=C1C(=O)OC2CC1C(OC(C)=O)C/C(C)=C/CC/C(C)=C\CCC2(C)O (stereo not drawn) | -14.4% (active)
